# Measured values from PubChem BioAssay (EPA / NIEHS).
# Inconclusive results are not listed. Activity calls are given as the source filed them. Rule for the calls, unless noted: active = hit-call score of the fitted dose curve at least 0.9, where 1 is the maximum; inactive = score below 0.9.
# Columns and labels:
# [1] = CCTE_Harrill_HTTr_Apoptosis_DMEM_12hr: (Pilot) CCTE's 12-hour Apoptosis Assessment for the High-Throughput Transcriptomics (HTTr) Platform, in MCF-7 cells cultured in DMEM + 10% fetal bovine serum, Harrill Lab (AID 2283982)
# Outline: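 MCF-7 cells in DMEM + 10% FBS, exposed 12 h to an eight-point dilution series; caspase-3/7 activation imaged with CellEvent Green. Bidirectional fit versus DMSO.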
# [2] = CCTE_Harrill_HTTr_Apoptosis_DMEM_24hr: (Pilot) CCTE's 24-hour Apoptosis Assessment for the High-Throughput Transcriptomics (HTTr) Platform, in MCF-7 cells cultured in DMEM + 10% fetal bovine serum, Harrill Lab (AID 2283983)
# Outline: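 MCF-7 cells in DMEM + 10% FBS, eight-point dilution series, 24 h exposure. Caspase-3/7 activation imaged by high-content imaging with CellEvent Caspase 3/7 Green. Bidirectional curve fitting against DMSO baseline.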
# [3] = CCTE_Harrill_HTTr_Apoptosis_PRF_DMEM_6hr: (Pilot) CCTE's 6-hour Apoptosis Assessment for the High-Throughput Transcriptomics (HTTr) Platform, in MCF-7 cells cultured phenol red-free DMEM + 10% charcoal-stripped fetal bovine serum, Harrill Lab (AID 2283984)
# Outline: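 MCF-7 cells in phenol red-free DMEM + 10% charcoal-stripped FBS, eight-point dilution series, 6 h exposure. Caspase-3/7 activation imaged by high-content imaging with CellEvent Caspase 3/7 Green; bidirectional fit versus DMSO baseline.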
# [4] = CCTE_Harrill_HTTr_Apoptosis_PRF_DMEM_24hr: (Pilot) CCTE's 24-hour Apoptosis Assessment for the High-Throughput Transcriptomics (HTTr) Platform, in MCF-7 cells cultured in phenol red-free DMEM + 10% charcoal-stripped fetal bovine serum, Harrill Lab (AID 2283986)
# Outline: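 MCF-7 cells in phenol red-free DMEM with 10% charcoal-stripped FBS, exposed 24 h across an eight-point dilution series. Caspase-3/7 activation imaged with CellEvent Green by high content imaging; bidirectional fitting against DMSO.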
# [5] = CCTE_Shafer_MEA_acute_spike_number: CCTE's Neural Acute Assay for Total Number of Spikes, Shafer Lab (AID 2284008);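 for AC50: curve fitted for decrease in spike count so AC50 reflects inhibitors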
# Outline: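 Primary rat cortical neurons on 16-electrode MEA wells; on DIV 13 or 15, 40-min baseline then 40-min recording with compound (0.03-40 uM) at 37 C. Spikes detected at 8x rms noise; percent change versus baseline, DMSO as negative control.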
# [6] = CCTE_Harrill_HTTr_Viability_MCF7: CCTE's 6-hour Cell Viability Assessment for the High-Throughput Transcriptomics (HTTr) Platform, in MCF-7 cells cultured in DMEM + 10% fetal bovine serum, Harrill Lab (AID 2284010)
# Outline: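 Viability measured through PI dye exclusion by high-content imaging at 6 h post-dosing.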
# [7] = CCTE_Harrill_HTTr_Apoptosis_MCF7: CCTE's 6-hour Apoptosis Assessment for the High-Throughput Transcriptomics (HTTr) Platform, in MCF-7 cells cultured in DMEM + 10% fetal bovine serum, Harrill Lab (AID 2284011)
# Outline: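 MCF-7 cells in DMEM + 10% fetal bovine serum were exposed to chemicals for 6 hours over an eight-point dilution series. Caspase-3/7 activation was imaged by high content imaging with CellEvent Caspase 3/7 Green; bidirectional fitting used DMSO as baseline.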
# [8] = CCTE_Harrill_HTTr_CellCount_MCF7: CCTE's Cell Proliferation Assessment for the High-Throughput Transcriptomics (HTTr) Platform, Harrill Lab (AID 2284012; active = hit-call score of the fitted dose curve at least 0.9, where 1 is the maximum;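 note: count of Hoechst-stained nuclei per well by high-content imaging in MCF-7 cells; cells exposed to compound for six hours; intended direction is loss of nuclei count meaning fewer cells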)
# Outline: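 Nuclei counting (Hoechst, high content imaging) in MCF-7 after a 6 h treatment at eight concentrations. Activity fitted bidirectionally, DMSO as negative control.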
# [9] = CCTE_Shafer_MEA_acute_burst_duration_mean: CCTE's Neural Acute Assay for Mean Burst Duration, Shafer Lab (AID 2284014);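 note: hits are decreases in mean burst duration relative to DMSO controls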
# Outline: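 Primary rat cortical neurons on 16-electrode MEA wells, treated on DIV 13 or 15 with compound (0.03-40 uM; ≥3 wells each). 40-min baseline and 40-min exposure recordings at 37 C; percent change in mean burst duration per well versus DMSO.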
# [10] = CCTE_Shafer_MEA_acute_interburst_interval_mean: CCTE's Neural Acute Assay for Mean Interburst Interval, Shafer Lab (AID 2284016);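 note: percent change of mean interburst interval versus each well's own pre-dose baseline; curves fitted for decrease in interburst interval relative to DMSO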
# Outline: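 MEA recording of spontaneous network bursting in primary rat cortical cultures; mean interburst interval was compared before and after a 40-min compound exposure (0.03-40 uM) and expressed as percent change, relative to DMSO.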
# [11] = CCTE_Shafer_MEA_acute_burst_percentage_std: CCTE's Neural Acute Assay for Standard Deviation of Burst Percentage, Shafer Lab (AID 2284018);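 note: fitted in the negative direction so actives lower burst percentage SD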
# Outline: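 Primary rat cortical neurons on 16-electrode MEA wells were recorded 40 min at baseline (DIV 13 or 15), then 40 min after compound (0.03-40 uM), at 37 C. Well value is SD across electrodes of spikes-in-bursts/total spikes; endpoint is percent change, DMSO-referenced.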
# [12] = CCTE_Shafer_MEA_acute_per_network_burst_spike_number_mean: CCTE's Neural Acute Assay for Average Number of Spikes in a Network Burst, Shafer Lab (AID 2284019);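 for AC50: curve fitted for loss of signal so actives reduce spikes per network burst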
# Outline: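 Primary rat cortical neurons on 16-electrode MEA wells, DIV 13 or 15, 37 C; 40-min baseline then 40-min recording with compound (0.03-40 uM). Spikes per network burst (total spikes/number of bursts) expressed as percent change from baseline, DMSO reference.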
# [13] = test system: DIO1 (gene 1733); assay: CCTE_GLTED_hDIO1: CCTE's human Deiodinase 1 (DIO1) Inhibition Assay, Great Lakes Toxicology and Ecology Division (GLTED) Lab (AID 2283987; active = hit-call score of the fitted dose curve at least 0.9, where 1 is the maximum;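 note: isolated human DIO1 enzyme in a cell-free setup rather than cells; enzyme activity read as free iodide liberated from substrate via Sandell-Kolthoff colorimetry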)
# Outline: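 Cell-free human DIO1 enzyme was incubated with test chemical for 3 h, and iodide released from substrate was measured by Sandell-Kolthoff absorbance. Loss of signal versus DMSO baseline indicated inhibition; plates were run in triplicate.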
# [14] = target: Nucleoli Translocation, AR (gene 367) (UniProt P10275); assay: UPITT_HCI_U2OS_AR_TIF2_Nucleoli_Agonist: University of Pittsburgh U2OS Androgen Receptor-Transcriptional Intermediary Factor 2 (AR-TIF2) Agonism High Content Imaging Assay for Nucleoli Translocation (AID 2283998; active = hit-call score of the fitted dose curve at least 0.9, where 1 is the maximum)
# Nucleoli Translocation, AR (gene 367), sequence (P10275 whole entry, looked up, the tested form may be a part): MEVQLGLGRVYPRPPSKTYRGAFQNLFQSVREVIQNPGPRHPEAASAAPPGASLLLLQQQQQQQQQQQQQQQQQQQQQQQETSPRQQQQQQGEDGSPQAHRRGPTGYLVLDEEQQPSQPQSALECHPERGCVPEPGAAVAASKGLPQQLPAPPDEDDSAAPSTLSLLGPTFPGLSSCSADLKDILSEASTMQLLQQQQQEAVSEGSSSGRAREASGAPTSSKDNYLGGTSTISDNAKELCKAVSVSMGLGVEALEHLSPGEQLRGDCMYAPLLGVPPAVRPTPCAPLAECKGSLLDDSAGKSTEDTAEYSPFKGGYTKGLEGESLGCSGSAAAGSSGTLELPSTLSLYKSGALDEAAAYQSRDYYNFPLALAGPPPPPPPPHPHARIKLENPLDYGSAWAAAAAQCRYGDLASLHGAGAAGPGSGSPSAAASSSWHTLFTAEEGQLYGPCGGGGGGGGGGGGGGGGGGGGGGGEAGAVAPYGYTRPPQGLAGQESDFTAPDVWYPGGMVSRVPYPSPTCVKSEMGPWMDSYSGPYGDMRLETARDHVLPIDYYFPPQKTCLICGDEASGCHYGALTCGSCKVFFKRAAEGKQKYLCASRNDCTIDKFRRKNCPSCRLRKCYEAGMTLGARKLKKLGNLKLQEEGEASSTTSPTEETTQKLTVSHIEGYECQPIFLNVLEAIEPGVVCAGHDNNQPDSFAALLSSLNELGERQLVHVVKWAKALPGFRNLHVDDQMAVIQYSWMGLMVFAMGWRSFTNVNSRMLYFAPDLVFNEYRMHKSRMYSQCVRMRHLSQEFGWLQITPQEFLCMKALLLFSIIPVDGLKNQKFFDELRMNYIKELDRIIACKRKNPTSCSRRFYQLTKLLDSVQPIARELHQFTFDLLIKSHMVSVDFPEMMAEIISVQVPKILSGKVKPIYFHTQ
# Outline: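 Cells express human AR fused to red fluorescent protein and TIF2 fused to GFP. Red fluorescence in the nucleolar region was quantified by high-content imaging and fitted as gain-of-signal against a DMSO baseline. Compounds were tested at 0.195 to 50 uM final (0.5% DMSO).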
# [15] = target: Ratio of Nucleoli Translocation and Cytoplasm, AR (gene 367) (UniProt P10275); assay: UPITT_HCI_U2OS_AR_TIF2_Nucleoli_Cytoplasm_Ratio_Antagonist: University of Pittsburgh U2OS Androgen Receptor-Transcriptional Intermediary Factor 2 (AR-TIF2) Antagonism High Content Imaging Assay for Ratio of Nucleoli Translocation and Cytoplasm (AID 2283999; active = hit-call score of the fitted dose curve at least 0.9, where 1 is the maximum;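 note: antagonists lower the DHT-driven ratio of nucleolar to cytoplasmic red signal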)
# Ratio of Nucleoli Translocation and Cytoplasm, AR (gene 367), sequence (P10275 whole entry, looked up): as the sequence (P10275 whole entry, looked up, the tested form may be a part) above
# Outline: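 High-content imaging quantifies the red nucleolar:cytoplasmic fluorescence ratio in U2OS cells with AR-RFP and TIF2-GFP. Final concentrations are 20 uM (screen) or 0.195–50 uM (dose response), analysed against DHT as baseline.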
# [16] = target: Ratio of Nucleoli Translocation and Cytoplasm, AR (gene 367) (UniProt P10275); assay: UPITT_HCI_U2OS_AR_TIF2_Nucleoli_Cytoplasm_Ratio_Agonist: University of Pittsburgh U2OS Androgen Receptor-Transcriptional Intermediary Factor 2 (AR-TIF2) Agonism High Content Imaging Assay for Ratio of Nucleoli Translocation and Cytoplasm (AID 2284000; active = hit-call score of the fitted dose curve at least 0.9, where 1 is the maximum;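 note: hits raise the red nucleolar to cytoplasm ratio above vehicle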)
# Outline: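 U2OS cells expressing RFP-tagged human AR and GFP-tagged TIF2 were imaged by high-content fluorescence microscopy. The endpoint is the ratio of nucleolar to cytoplasmic red fluorescence, fitted for gain of signal relative to DMSO. Concentration-response spanned 0.195 to 50 uM final (0.5% DMSO).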
# [17] = CCTE_Simmons_MITO_basal_resp_rate: CCTE's HepG2 Seahorse XF Respirometric Screening Assay at Basal Respiratory State, Simmons Lab (AID 2284001); conditions: actives raise or lower the signal
# Outline: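 HepG2 cells were given test chemicals at 7 concentrations, 125 nM to 100 uM final, and oxygen consumption rate was read every 6 min (3 min mix, 3 min measure) over 72 min. Basal-phase OCR was fitted bidirectionally against DMSO.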
# [18] = CCTE_Simmons_MITO_max_resp_rate: CCTE's HepG2 Seahorse XF Respirometric Screening Assay at Maximal Respiratory State [uncoupled], Simmons Lab (AID 2284002); conditions: actives raise or lower the signal
# Outline: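 HepG2 oxygen consumption was read on a Seahorse XF96 after FCCP uncoupler injection, following test compound injection; 7 concentrations, 125 nM–100 uM final, three biological replicates. Bidirectional fitting against DMSO vehicle baseline.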
# [19] = CCTE_Simmons_MITO_inhib_resp_rate: CCTE's HepG2 Seahorse XF Respirometric Screening Assay at Inhibited Respiratory State [full ETC block], Simmons Lab (AID 2284006); conditions: actives raise or lower the signal
# Outline: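 Inhibited respiration was taken as HepG2 oxygen consumption after rotenone/antimycin A, which followed test-compound and FCCP injections. Chemicals were tested at seven final concentrations from 125 nM to 100 uM. Activity was fitted bidirectionally relative to DMSO.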
# [20] = CCTE_Simmons_MITO_viability: CellTiter-Glo Viability Assessment for CCTE's HepG2 Seahorse XF Respirometric Screening Assay [post-hoc], Simmons Lab (AID 2284007; active = hit-call score of the fitted dose curve at least 0.9, where 1 is the maximum;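 note: cells exposed to chemical for 90 min before the ATP read; actives lower ATP signal relative to DMSO baseline meaning reduced viability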)
# Outline: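 HepG2 cells; test chemical 7 conc. (125 nM–100 uM final) × 90 min; then luminescent ATP detection. DMSO vehicle. Positive control dichlone, 8 conc. from 10 nM to 100 uM final. Loss-of-signal endpoint.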
smiles,measurement,setting,value
COC(=O)[C@H]1[C@H]2C[C@@H]3c4[nH]c5cc(OC)ccc5c4CCN3C[C@H]2C[C@@H](OC(=O)c2cc(OC)c(OC)c(OC)c2)[C@@H]1OC,outcome,[1],inactive
same,AC50,[2],46.2 µM (active)
same,outcome,[3],inactive
same,AC50,[4],58.3 µM (active)
same,AC50,[5],1.03 µM (active)
same,outcome,[6],inactive
same,outcome,[7],inactive
same,outcome,[8],inactive
same,outcome,[9],inactive
same,AC50,[10],4.18 µM (active)
same,outcome,[11],inactive
same,AC50,[12],0.808 µM (active)
CCCCCCCCCCCCCCOS(=O)(=O)O,AC50,[13],85.7 µM (active)
same,outcome,[6],inactive
same,outcome,[7],inactive
CCCCCCCCCC[N+](C)(C)[O-],outcome,[14],inactive
same,outcome,[15],inactive
same,outcome,[16],inactive
same,outcome,[6],inactive
same,outcome,[7],inactive
same,outcome,[8],inactive
C=CCCCCCCCCCCCC,outcome,[14],inactive
same,outcome,[15],inactive
same,outcome,[6],inactive
same,outcome,[7],inactive
same,outcome,[8],inactive
CC(=O)O[C@]1(C(C)=O)CC[C@H]2[C@@H]3C=C(Cl)C4=CC(=O)[C@@H]5C[C@@H]5[C@]4(C)[C@H]3CC[C@@]21C,outcome,[1],inactive
same,outcome,[2],inactive
same,outcome,[3],inactive
same,outcome,[4],inactive
same,AC50,[17],29 µM (active)
same,AC50,[18],28.1 µM (active)
same,outcome,[19],inactive
same,AC50,[20],23 µM (active)
same,outcome,[6],inactive
same,outcome,[7],inactive
same,outcome,[8],inactive
O=C(Oc1ccccc1)c1cccc(C(=O)Oc2ccccc2)c1,outcome,[14],inactive
same,outcome,[15],inactive
same,outcome,[16],inactive
same,outcome,[6],inactive
same,outcome,[7],inactive
same,outcome,[8],inactive
S=c1[nH]c2ccccc2s1,AC50,[13],23.4 µM (active)
same,outcome,[6],inactive
same,outcome,[7],inactive
same,outcome,[8],inactive
Cc1cc(Cc2ccc(N)c(C)c2)ccc1N,outcome,[17],inactive
same,AC50,[18],50 µM (active)
same,outcome,[19],inactive
same,AC50,[5],15.8 µM (active)
same,outcome,[6],inactive
same,outcome,[7],inactive
same,outcome,[9],inactive
same,AC50,[10],35.7 µM (active)
same,outcome,[11],inactive
same,outcome,[12],inactive
CCCCC(CC)CO (centres undefined),outcome,[6],inactive
same,outcome,[7],inactive
Oc1ccc(O)cc1,outcome,[5],inactive
same,outcome,[6],inactive
same,outcome,[7],inactive
same,outcome,[8],inactive
same,outcome,[9],inactive
same,AC50,[10],20 µM (active)
same,outcome,[11],inactive
same,outcome,[12],inactive
CCCCCCC(CCCCCCCCCCC(=O)OCC(COC(C)=O)OC(C)=O)OC(C)=O (centres undefined),outcome,[6],inactive
same,outcome,[7],inactive
O=[Si]=O,outcome,[6],inactive
same,outcome,[7],inactive
c1ccc2occc2c1,outcome,[5],inactive
same,outcome,[6],inactive
same,outcome,[7],inactive
same,outcome,[8],inactive
same,outcome,[9],inactive
same,outcome,[10],inactive
same,outcome,[11],inactive
same,outcome,[12],inactive
CC(C)NCC(O)c1ccc(O)c(O)c1 (centres undefined),outcome,[5],inactive
same,outcome,[6],inactive
same,outcome,[7],inactive
same,outcome,[8],inactive
same,outcome,[9],inactive
same,outcome,[10],inactive
same,outcome,[11],inactive
same,outcome,[12],inactive
O=C1O[C@H]([C@H](O)CO)C(O)=C1O,outcome,[6],inactive
same,outcome,[7],inactive
CCCC(=O)O,outcome,[5],inactive
same,outcome,[6],inactive
same,outcome,[7],inactive
same,outcome,[8],inactive
same,outcome,[9],inactive
same,outcome,[10],inactive
same,outcome,[11],inactive
same,outcome,[12],inactive
OCC(O)CO,outcome,[6],inactive
same,outcome,[7],inactive
